# Laboratory results from PubChem BioAssay (NCI).
# Several values for one entry are separate records, joined by “and”; a condition that tells them apart may be missing. Equal entries are not always repeated. This is part of a sample that, as a whole, favours compounds with a hit. Of some 79,000 tested, about 15% had one in any assay. Unmarked numbers belong to inactive results. Activity calls are given as the source filed them. Rule as the data show it: active = growth inhibition above about 70%; inactive = the rest.
# Assay: NCI Yeast Anticancer Drug Screen. Data for the sgs1 mgt1 strain (AID 161);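 also: 0% = growth of cultures given vehicle only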
# Settings: S. cerevisiae sgs1 mgt1 strain, at 50.0 µM, hits give high values
# How it was run: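 This yeast growth screen uses a strain with defined DNA-repair lesions; compound-treated growth is compared with vehicle-treated growth.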
row,SMILES,growth inhibition
1,O=P1(N(CCCl)CCCl)Nc2cc3ccccc3cc2N1,-4.45%
2,CC(C)N1CC(COc2cccc3ccccc23)OP1(=O)N(CCCl)CCCl (stereo not given),52%
3,CC(=O)c1ccc([As](=O)(O)O)cc1,-13.4%
4,NC1=C(N2CC2)C(=O)C(N)=C(N2CC2)C1=O,-8.4%
5,Cc1cc(NN=O)nc(C)n1,-1.35%
6,O=[N+]([O-])O.[Sm],26.8%
7,COc1ccc(C(OCC2OC(n3ccc(NC(=O)c4ccccc4)nc3=O)CC2OP2(=S)SCCS2)(c2ccccc2)c2ccc(OC)cc2)cc1 (stereo not given),-4.1%
8,CC1=CC(=O)NP(=O)(Oc2ccc(C)cc2)N1 (stereo not given),-4.65%
9,CC1CN1P1(N2CC2C)=NP(N2CC2C)(N2CC2C)=NP(N2CC2C)(N2CC2C)=N1 (stereo not given),2.75%
10,O=P1(C(Cl)Cl)OCCCO1,-2.65%
11,C[CH2][Sn]1([CH2]C)[O]OC(c2ccccc2)[O]1 (stereo not given),18.7%
12,COc1ccc2n[se]nc2c1,26.9%
13,CC1(C)CC(O)CC(C)(C)N1O,37%
14,COP12(OC)NC(=O)OC1(C(F)(F)F)c1ccccc1O2 (stereo not given),-23.9%
15,CCOP(=S)(OCC)OP(=O)(CC)CC,-1.7%
16,CN(C)/N=C(\CCN1CCCC1)CC(c1ccccc1)c1c(O)c2ccccc2oc1=O (stereo not given),63.1%
17,CC(CN1CCCCCC1)C(C#N)(c1ccccc1)c1ccccc1 (stereo not given),25.4%
18,COc1ccc(N2CC=C(c3ccccc3)OP2(=O)N2CC2)cc1 (stereo not given),5.9%
19,COc1cccc2c1C(=O)c1c(O)c3c(c(O)c1C2=O)CC(O)(C(=O)CO)CC3OC1CC(N2CCOCC2C#N)C(O)C(C)O1 (stereo not given),88.9% (active)
20,CNC(P(=O)([O-])[O-])P(=O)([O-])[O-].N.N.[Pt+2],-47.2%

row,SMILES,growth inhibition
1,OC1C2CCCCN2C[C@@H](O)[C@H]1O (stereo not given in full),22.1%
2,[CH3][Sb]([CH3])([CH3])([O]C(=O)C(Cl)Cl)[O]C(=O)C(Cl)Cl,15.3%
3,C[N+]1(C)CCN(c2ccccc2)CC1,-12.5%
4,COC(=O)C1=CO[C@@H](C)[C@@H]2CN3CCc4c([nH]c5cc(OC)ccc45)[C@H]3C[C@H]12,-34%
5,C=C1CCC2CC1C2(C)C (stereo not given),6.5% and -6.65% and -29.8%
6,CCC(C)C1(CCc2ccccc2)C(=O)NC(=O)NC1=O (stereo not given),3.55%
7,Br[CH](Br)[Hg][c]1ccccc1,94.3% (active)
8,CC1C2Cc3ccc(O)cc3C1(C)CCN2C (stereo not given),30.6%
9,CCOC(=O)C1C(=O)C(=O)N2CCc3c([nH]c4ccccc34)C12 (stereo not given),34%
10,CN(C)CCC(O)c1c[nH]c2ccccc12 (stereo not given),-4.1%
11,CCC1(c2ccccc2)C(=O)N(CCCl)C(=O)N(CCCl)C1=O,4.35%
12,CC1(C)SC2C(NC(=O)Cc3ccccc3)C(=O)N2C1C(=O)O (stereo not given) (tested in a mixture with another compound),13.5%
13,COc1ccc(-c2c[se]c(=S)s2)cc1,-7.35%
14,COc1cccc(C=C(C#N)C#N)c1,31.7%
15,COP(=O)(OC)OC1C(=O)NC(=O)NC1=O,-4.15%
16,Cc1cc(N(CCCl)CCCl)ccc1C1N(Cc2ccc(N(C)C)cc2)CCN1Cc1ccc(N(C)C)cc1,16.4%
17,O=C(NC1CCCCC1)c1c(O)[nH]c(=S)[nH]c1=O,14.8%
18,O=C(NCCN1CCOCC1)c1ccc2cc(C(=O)N3CC(CCl)c4ccc([N+](=O)[O-])cc43)[nH]c2c1 (stereo not given),88% (active)
19,Cc1cc(Cc2cc(C)c(NC(=O)C(=O)C3C(=O)NC(=S)NC3=O)c(C(C)C)c2)cc(C(C)C)c1NC(=O)C(=O)C1C(=O)NC(=S)NC1=O,-18.9%
20,O=C(Cc1cccc([N+](=O)[O-])c1)Nc1cccc(S(=O)(=O)F)c1,-20.3%

# Assay: NCI Yeast Anticancer Drug Screen. Data for the cln2 rad14 strain (AID 165);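 also: 0% = growth equal to vehicle treated cultures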
# Settings: S. cerevisiae cln2 rad14 strain, at 50.0 µM, hits give high values
# How it was run: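 Strain: cln2 rad14 yeast, altered in cell cycle control and DNA damage repair. Read-out: growth inhibition vs vehicle.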
row,SMILES,growth inhibition
1,O=P1(N(CCCl)CCCl)Nc2cc3ccccc3cc2N1,-108%
2,CC(C)N1CC(COc2cccc3ccccc23)OP1(=O)N(CCCl)CCCl (stereo not given),98.3% (active)
3,CC(=O)c1ccc([As](=O)(O)O)cc1,-21.4%
4,NC1=C(N2CC2)C(=O)C(N)=C(N2CC2)C1=O,7.9%
5,Cc1cc(NN=O)nc(C)n1,-14.4%
6,O=[N+]([O-])O.[Sm],17.1%
7,COc1ccc(C(OCC2OC(n3ccc(NC(=O)c4ccccc4)nc3=O)CC2OP2(=S)SCCS2)(c2ccccc2)c2ccc(OC)cc2)cc1 (stereo not given),10%
8,CC1=CC(=O)NP(=O)(Oc2ccc(C)cc2)N1 (stereo not given),-0.75%
9,CC1CN1P1(N2CC2C)=NP(N2CC2C)(N2CC2C)=NP(N2CC2C)(N2CC2C)=N1 (stereo not given),15.7%
10,O=P1(C(Cl)Cl)OCCCO1,-10.2%
11,C[CH2][Sn]1([CH2]C)[O]OC(c2ccccc2)[O]1 (stereo not given),-3.65%
12,COc1ccc2n[se]nc2c1,11.6%
13,CC1(C)CC(O)CC(C)(C)N1O,22.2%
14,COP12(OC)NC(=O)OC1(C(F)(F)F)c1ccccc1O2 (stereo not given),-5.15%
15,CCOP(=S)(OCC)OP(=O)(CC)CC,4.4%
16,CN(C)/N=C(\CCN1CCCC1)CC(c1ccccc1)c1c(O)c2ccccc2oc1=O (stereo not given),48%
17,CC(CN1CCCCCC1)C(C#N)(c1ccccc1)c1ccccc1 (stereo not given),49.5%
18,COc1ccc(N2CC=C(c3ccccc3)OP2(=O)N2CC2)cc1 (stereo not given),18.2%
19,COc1cccc2c1C(=O)c1c(O)c3c(c(O)c1C2=O)CC(O)(C(=O)CO)CC3OC1CC(N2CCOCC2C#N)C(O)C(C)O1 (stereo not given),86.5% (active)
20,CNC(P(=O)([O-])[O-])P(=O)([O-])[O-].N.N.[Pt+2],-17.1%

row,SMILES,growth inhibition
1,OC1C2CCCCN2C[C@@H](O)[C@H]1O (stereo not given in full),22.6%
2,[CH3][Sb]([CH3])([CH3])([O]C(=O)C(Cl)Cl)[O]C(=O)C(Cl)Cl,-22.6%
3,C[N+]1(C)CCN(c2ccccc2)CC1,14.2%
4,COC(=O)C1=CO[C@@H](C)[C@@H]2CN3CCc4c([nH]c5cc(OC)ccc45)[C@H]3C[C@H]12,-30.1%
5,C=C1CCC2CC1C2(C)C (stereo not given),9.45% and -27% and 2.6%
6,CCC(C)C1(CCc2ccccc2)C(=O)NC(=O)NC1=O (stereo not given),-31.3%
7,Br[CH](Br)[Hg][c]1ccccc1,99.2% (active)
8,CC1C2Cc3ccc(O)cc3C1(C)CCN2C (stereo not given),17.6%
9,CCOC(=O)C1C(=O)C(=O)N2CCc3c([nH]c4ccccc34)C12 (stereo not given),12.4%
10,CN(C)CCC(O)c1c[nH]c2ccccc12 (stereo not given),-5.15%
11,CCC1(c2ccccc2)C(=O)N(CCCl)C(=O)N(CCCl)C1=O,-21.7%
12,CC1(C)SC2C(NC(=O)Cc3ccccc3)C(=O)N2C1C(=O)O (stereo not given) (tested in a mixture with another compound),-2.3%
13,COc1ccc(-c2c[se]c(=S)s2)cc1,-33.5%
14,COc1cccc(C=C(C#N)C#N)c1,26.4%
15,COP(=O)(OC)OC1C(=O)NC(=O)NC1=O,14.2%
16,Cc1cc(N(CCCl)CCCl)ccc1C1N(Cc2ccc(N(C)C)cc2)CCN1Cc1ccc(N(C)C)cc1,-3.4%
17,O=C(NC1CCCCC1)c1c(O)[nH]c(=S)[nH]c1=O,12.2%
18,O=C(NCCN1CCOCC1)c1ccc2cc(C(=O)N3CC(CCl)c4ccc([N+](=O)[O-])cc43)[nH]c2c1 (stereo not given),88.8% (active)
19,Cc1cc(Cc2cc(C)c(NC(=O)C(=O)C3C(=O)NC(=S)NC3=O)c(C(C)C)c2)cc(C(C)C)c1NC(=O)C(=O)C1C(=O)NC(=S)NC1=O,21.6%
20,O=C(Cc1cccc([N+](=O)[O-])c1)Nc1cccc(S(=O)(=O)F)c1,-2.9%
